Records with an inconclusive call do not appear. The source holds several records for some structures; these can differ, active in one and inactive in another. The source made the active and inactive calls. Unless noted, the call rests on the fitted dose curve; in most records, active means well fitted curve in the direction sought with a large enough effect; inconclusive means small, poorly fitted or top-dose-only effect, or another doubt; inactive means no such curve, though single readings can be large; an effect the other way counts as inactive or inconclusive.
Assays:
[1] = A High-Content qHTS Against Drug Library for the Identification of Small Molecules that Inhibit DYT1 Early Onset Primary Dystonia-Associated Cell Pathology (AID 1645839; calls by dose curve; further: series mostly up to about 46 µM)
How it was run: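 Flp-In T-REx 293 cells with tetracycline-inducible EGFP-delE hTOR1A (WT EGFP-hTOR1A as reference), 800 cells/well; compound added with tetracycline, 48 h at 37 C. Fixed, permeabilized cells imaged; %pathology (punctate TorsinA) primary, cell count counterscreen.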

[2] = biological target: Cytochrome P450 2D6 (Homo sapiens) (UniProt P10635); assay: Cytochrome P450 family 2 subfamily D member 6 (CYP2D6) small molecule antagonists: luciferase biochemical (cell-free) qHTS assay (AID 1645840; active means well fitted curve in the direction sought with a large enough effect in the repeat runs; an effect the other way counts as inactive or inconclusive; further: series mostly up to about 57 µM; on the % scale 0 is the no-effect control and ±100 the full control effect; nearly all actives have a fitted effect of over 55% in size)
How it was run: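 P450-Glo luminescent screen: recombinant CYP2D6 enzyme–proluciferin substrate mix preincubated with compound 10 min at room temperature, then NADPH regeneration added for 1 h at room temperature. Detection reagent added for 20 min; luciferin light read as relative luminescence units.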

[3] = Primary qHTS for inhibitors of nuclear receptor binding SET domain protein 2 (NSD2) in an isogenic RCH-ACV NSD2 p.E1099K mutant (9B) (AID 1645876); further: nearly all actives have a fitted effect of over 70% in size
[4] = Primary qHTS for inhibitors of nuclear receptor binding SET domain protein 2 (NSD2) in an RCH-ACV wild type WT cells (2C) (AID 1645877); further: nearly all actives have a fitted effect of over 70% in size; on activity change, negative = cell killing: on the % scale 0 is the no-effect control and ±100 the full control effect
[5] = biological target: Glutathione peroxidase 1 (Homo sapiens) (UniProt P07203); assay: Primary qHTS Assay for Inhibitors of Recombinant Selenoprotein Glutathione Peroxidase 1 (GPX1) (AID 1845191); further: nearly all actives have a fitted effect of over 65% in size
How it was run: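 GR-coupled assay: compounds preincubated 30 min at room temperature with GPX1, then reaction started with CHP; final 10 nM GPX1, 1 mM GSH, 0.5 mM CHP, 0.5 mM NADPH, 100 nM GR, 0.01% BSA, pH 7.5 Tris buffer. NADPH fluorescence (340/450 nm) read at 0 and 15 min.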

[6] = biological target: Cytochrome P450 2C9 (Homo sapiens) (UniProt P11712); assay: Cytochrome P450 family 2 subfamily C member 9 (CYP2C9) small molecule antagonists: luciferase biochemical (cell-free) qHTS assay (AID 1645842; active means well fitted curve in the direction sought with a large enough effect in the repeat runs; an effect the other way counts as inactive or inconclusive; further: nearly all actives have a fitted effect of over 55% in size; further: potency means the concentration at half of the fitted maximal effect)
How it was run: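 Luminescence, after 20 min with luciferin detection reagent, reflected CYP2C9 turnover during a 1 h NADPH-driven reaction at 37C. Enzyme-substrate mix contained 0.4% bovine serum albumin and was preincubated with compound 10 min at room temperature.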

[7] = biological target: Cytochrome P450 3A4 (Homo sapiens) (UniProt P08684); assay: Cytochrome P450 family 3 subfamily A member 4 (CYP3A4) small molecule antagonists: luciferase qHTS assay (AID 1645841; active means well fitted curve in the direction sought with a large enough effect in the repeat runs; an effect the other way counts as inactive or inconclusive; further: nearly all actives have a fitted effect of over 45% in size)
How it was run: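 P450-Glo CYP3A4 enzyme with proluciferin substrate preincubated 10 min with compound at room temperature, then NADPH regeneration 1 h. Luciferin detection reagent added for 20 min; luminescence recorded. Ketoconazole positive control.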

[8] = NCATS anti-infectives library activity on HEK293 viability as a counter-qHTS vs the C. elegans viability qHTS (AID 1745854);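 further: HEK293 cells exposed to compounds for 24 hr before the viability read; on the % scale 0 is the no-effect control and ±100 the full control effect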
How it was run: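 Cytotoxicity in human HEK293 cells is measured by ATP-dependent CellTiter-Glo luminescence following a 24 hr incubation with titrated library compounds at 37C. Top final concentration is 41.7 uM.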

[9] = biological target: Rap guanine nucleotide exchange factor 3 (Homo sapiens) (UniProt O95398); assay: Confirmatory qHTS for antagonist of cAMP-regulated guanine nucleotide exchange factor 3 (EPAC1) (AID 1645880);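 further: plate controls were DMSO only for no effect and full effect of the ATA control for full effect; nearly all actives have a fitted effect of over 55% in size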
How it was run: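 Nucleotide exchange uses 100 nM EPAC1, 250 nM RAP1B-BODIPY-GDP and 50 uM GDP, with compounds in a concentration-titration series. After 5 min at room temperature, fluorescence (480 nm ex/540 nm em) is read every 5 min for 30 min. Data are normalized to control ATA and DMSO.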

[10] = biological target: Rap guanine nucleotide exchange factor 3 (Homo sapiens) (UniProt O95398); assay: Confirmatory qHTS for agonist of cAMP-regulated guanine nucleotide exchange factor 3 (EPAC1) (AID 1645881);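 further: EPAC1 catalysed release of BODIPY-GDP from Rap1B seen as fluorescence loss; 100% = effect of cAMP agonist control; nearly all actives have a fitted effect of over 75% in size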
[11] = biological target: Rap guanine nucleotide exchange factor 4 (Homo sapiens) (UniProt Q8WZA2); assay: Confirmatory qHTS for agonist of cAMP-regulated guanine nucleotide exchange factor 4 (EPAC2) (AID 1645884);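 further: nucleotide exchange releases bodipy-GDP from Rap1 and this lowers its fluorescence; on the % scale 0 is the no-effect control and ±100 the full control effect; nearly all actives have a fitted effect of over 65% in size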
[12] = biological target: Rap guanine nucleotide exchange factor 4 (Homo sapiens) (UniProt Q8WZA2); assay: Confirmatory qHTS for antagonist of cAMP-regulated guanine nucleotide exchange factor 4 (EPAC2) (AID 1645885); further: nearly all actives have a fitted effect of over 25% in size; further: potency means the concentration at half of the fitted maximal effect
[13] = biological target: Rap guanine nucleotide exchange factor 3 (Homo sapiens) (UniProt O95398); assay: Counterscreen qHTS for antagonist of cAMP-regulated guanine nucleotide exchange factor 3 (EPAC1) (AID 1645888);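 further: fluorescence loss as bound BODIPY-GDP is released from Rap1B; % of control where 0% means no effect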
How it was run: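 Rap1B–BODIPY-GDP (250 nM) with 50 uM GDP; compounds pin-transferred to 9.74 nM–152 uM final (activator) or from 7.32 nM upwards (inhibitor). Fluorescence Ex/Em 480/540 nm read at 5 and 30 min, then after adding cAMP or buffer, at room temperature.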

Cytochrome P450 2C9 (Homo sapiens), sequence (P11712 whole entry, looked up): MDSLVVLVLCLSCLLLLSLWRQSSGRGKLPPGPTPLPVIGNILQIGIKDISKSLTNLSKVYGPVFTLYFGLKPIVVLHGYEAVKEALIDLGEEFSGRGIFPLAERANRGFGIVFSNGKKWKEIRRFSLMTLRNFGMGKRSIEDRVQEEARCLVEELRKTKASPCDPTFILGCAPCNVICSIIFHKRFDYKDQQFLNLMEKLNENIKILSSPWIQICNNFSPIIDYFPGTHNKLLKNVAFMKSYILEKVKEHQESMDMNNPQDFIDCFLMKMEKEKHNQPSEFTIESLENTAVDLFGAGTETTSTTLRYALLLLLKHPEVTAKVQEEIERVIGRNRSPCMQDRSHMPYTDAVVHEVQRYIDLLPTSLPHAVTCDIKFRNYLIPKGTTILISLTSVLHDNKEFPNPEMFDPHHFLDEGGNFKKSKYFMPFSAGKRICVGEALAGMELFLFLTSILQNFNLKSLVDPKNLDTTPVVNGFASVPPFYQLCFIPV
Cytochrome P450 2D6 (Homo sapiens), sequence (P10635 whole entry, looked up): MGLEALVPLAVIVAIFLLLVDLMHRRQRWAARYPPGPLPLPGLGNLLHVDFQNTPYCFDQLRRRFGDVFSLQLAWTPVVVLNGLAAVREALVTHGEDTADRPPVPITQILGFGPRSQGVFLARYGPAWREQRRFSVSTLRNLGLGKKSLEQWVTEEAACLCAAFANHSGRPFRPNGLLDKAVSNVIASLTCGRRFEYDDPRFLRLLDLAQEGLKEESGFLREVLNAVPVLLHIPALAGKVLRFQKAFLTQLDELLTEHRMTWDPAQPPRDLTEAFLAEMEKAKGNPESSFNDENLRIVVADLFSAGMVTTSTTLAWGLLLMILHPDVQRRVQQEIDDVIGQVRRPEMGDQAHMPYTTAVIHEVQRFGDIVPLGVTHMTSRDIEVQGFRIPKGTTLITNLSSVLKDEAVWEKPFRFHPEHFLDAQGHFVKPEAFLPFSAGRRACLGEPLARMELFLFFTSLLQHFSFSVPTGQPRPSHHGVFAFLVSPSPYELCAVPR
Rap guanine nucleotide exchange factor 3 (Homo sapiens), sequence (O95398 whole entry, looked up): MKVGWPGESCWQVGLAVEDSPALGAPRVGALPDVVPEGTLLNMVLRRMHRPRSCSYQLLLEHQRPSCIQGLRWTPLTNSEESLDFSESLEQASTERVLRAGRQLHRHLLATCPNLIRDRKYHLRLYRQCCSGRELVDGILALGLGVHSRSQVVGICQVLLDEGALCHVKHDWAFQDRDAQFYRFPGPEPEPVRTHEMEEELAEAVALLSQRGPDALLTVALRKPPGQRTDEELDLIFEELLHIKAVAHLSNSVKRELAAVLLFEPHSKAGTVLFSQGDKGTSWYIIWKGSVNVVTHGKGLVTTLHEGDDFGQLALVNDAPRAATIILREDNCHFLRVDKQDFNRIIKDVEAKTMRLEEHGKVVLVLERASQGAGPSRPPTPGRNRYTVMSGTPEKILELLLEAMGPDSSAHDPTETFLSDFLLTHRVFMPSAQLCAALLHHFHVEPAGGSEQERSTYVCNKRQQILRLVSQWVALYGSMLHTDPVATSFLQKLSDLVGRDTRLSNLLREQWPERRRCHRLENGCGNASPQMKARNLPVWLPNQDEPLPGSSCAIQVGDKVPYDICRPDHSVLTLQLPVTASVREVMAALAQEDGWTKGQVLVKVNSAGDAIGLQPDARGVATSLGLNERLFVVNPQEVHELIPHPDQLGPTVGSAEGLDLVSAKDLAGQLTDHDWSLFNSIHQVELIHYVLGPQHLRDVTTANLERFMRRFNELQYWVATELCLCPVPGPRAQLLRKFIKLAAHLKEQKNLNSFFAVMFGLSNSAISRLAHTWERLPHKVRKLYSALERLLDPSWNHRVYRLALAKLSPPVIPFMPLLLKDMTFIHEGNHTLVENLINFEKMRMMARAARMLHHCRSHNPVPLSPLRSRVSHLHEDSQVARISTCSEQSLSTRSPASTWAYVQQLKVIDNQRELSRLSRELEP
Rap guanine nucleotide exchange factor 4 (Homo sapiens), sequence (Q8WZA2 whole entry, looked up): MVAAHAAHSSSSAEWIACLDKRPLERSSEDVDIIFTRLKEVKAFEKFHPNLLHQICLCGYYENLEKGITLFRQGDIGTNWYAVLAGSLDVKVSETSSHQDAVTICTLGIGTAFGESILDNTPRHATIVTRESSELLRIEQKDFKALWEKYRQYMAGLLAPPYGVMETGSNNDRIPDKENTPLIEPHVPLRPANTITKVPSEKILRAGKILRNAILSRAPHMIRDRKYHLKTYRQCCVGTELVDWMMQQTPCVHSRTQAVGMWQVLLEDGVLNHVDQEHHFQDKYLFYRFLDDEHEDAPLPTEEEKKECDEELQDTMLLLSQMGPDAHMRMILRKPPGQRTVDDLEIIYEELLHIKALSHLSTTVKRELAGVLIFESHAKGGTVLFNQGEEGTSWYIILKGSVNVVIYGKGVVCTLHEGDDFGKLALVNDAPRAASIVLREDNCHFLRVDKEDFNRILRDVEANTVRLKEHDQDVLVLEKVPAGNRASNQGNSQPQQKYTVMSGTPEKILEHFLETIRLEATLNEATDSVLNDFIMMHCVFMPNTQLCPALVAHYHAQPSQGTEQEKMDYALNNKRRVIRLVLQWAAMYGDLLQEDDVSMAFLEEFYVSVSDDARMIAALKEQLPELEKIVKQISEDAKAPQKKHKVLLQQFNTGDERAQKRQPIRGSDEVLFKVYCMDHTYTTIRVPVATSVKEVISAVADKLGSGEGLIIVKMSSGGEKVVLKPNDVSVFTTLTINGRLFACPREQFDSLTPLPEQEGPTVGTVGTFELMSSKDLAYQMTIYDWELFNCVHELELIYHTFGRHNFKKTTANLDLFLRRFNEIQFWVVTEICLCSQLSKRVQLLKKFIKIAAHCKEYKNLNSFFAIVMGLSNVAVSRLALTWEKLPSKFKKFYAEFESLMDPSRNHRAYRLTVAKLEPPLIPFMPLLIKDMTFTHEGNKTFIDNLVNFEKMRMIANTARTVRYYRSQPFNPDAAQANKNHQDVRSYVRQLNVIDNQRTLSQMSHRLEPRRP
Glutathione peroxidase 1 (Homo sapiens), sequence (P07203 whole entry, looked up): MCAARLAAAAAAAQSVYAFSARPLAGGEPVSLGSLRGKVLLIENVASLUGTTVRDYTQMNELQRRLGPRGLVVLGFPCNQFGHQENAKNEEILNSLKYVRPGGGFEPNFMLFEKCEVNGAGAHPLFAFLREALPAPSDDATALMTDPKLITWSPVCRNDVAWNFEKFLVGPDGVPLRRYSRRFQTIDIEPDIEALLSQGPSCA
Cytochrome P450 3A4 (Homo sapiens), sequence (P08684 whole entry, looked up): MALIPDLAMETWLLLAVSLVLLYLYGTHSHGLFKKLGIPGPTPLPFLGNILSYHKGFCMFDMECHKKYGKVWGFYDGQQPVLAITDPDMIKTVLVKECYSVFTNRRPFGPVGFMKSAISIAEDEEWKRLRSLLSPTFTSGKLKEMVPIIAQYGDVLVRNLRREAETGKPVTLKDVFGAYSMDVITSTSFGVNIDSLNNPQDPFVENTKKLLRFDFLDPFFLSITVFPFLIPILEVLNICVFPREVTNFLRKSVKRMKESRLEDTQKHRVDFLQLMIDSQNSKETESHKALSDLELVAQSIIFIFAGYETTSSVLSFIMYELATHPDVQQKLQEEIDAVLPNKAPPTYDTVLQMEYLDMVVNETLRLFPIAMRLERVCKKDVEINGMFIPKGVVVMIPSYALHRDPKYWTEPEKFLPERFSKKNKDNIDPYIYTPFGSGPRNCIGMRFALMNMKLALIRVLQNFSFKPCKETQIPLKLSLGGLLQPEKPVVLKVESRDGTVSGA

CCCCCCCC(=O)OCC(O)CO (configuration not stated)
inactive: Potency [1] | Potency [2] | Potency [3] | Potency [4] | Potency [5]

CCCCCOC(=O)Nc1nc(=O)n([C@@H]2O[C@H](C)[C@@H](O)[C@H]2O)cc1F
inactive: Potency [1] | Potency [2] | Potency [6] | Potency [3] | Potency [4] | Potency [5]

CC(C)(C)C(=O)OCOC(=O)[C@@H]1N2C(=O)[C@@H](NC(=O)[C@H](N)c3ccccc3)[C@H]2SC1(C)C
inactive: Potency [1] | Potency [2] | Potency [3] | Potency [4]

O=C(O)c1cc(=O)c2ccccc2o1
inactive: Potency [2] | outcome [7] | Potency [6] | Potency [3] | Potency [4]

NC(N)=NCCN1CCCCCCC1
inactive: % pathology change, negative = correction [1] -4.73% [at 0.369 µM] | outcome [3] inactive [at 0.588 µM] | activity change, negative = cell killing [4] 1.99% [at 0.588 µM] | outcome [5] inactive [at 0.4 µM]

CCOc1ccccc1O[C@H](c1ccccc1)[C@H]1CNCCO1
inactive: Potency [1] | Potency [6] | Potency [5]

CN[C@@H]1[C@@H](O)[C@@H](O[C@@H]2[C@H](O)[C@H](O[C@H]3OC(CN)=CC[C@H]3N)[C@@H](N)C[C@H]2N)OCC1(C)O (some centres not stated)
inactive: Potency [1] | Potency [3] | Potency [4] | Potency [5]

NC(=O)CC[C@@H](N)C(=O)O
inactive: Potency [1] | Potency [6] | Potency [3] | Potency [4] | Potency [5]

CN[C@@H]1[C@H](O)[C@H](NC)[C@H]2O[C@@]3(O)C(=O)C[C@@H](C)O[C@H]3O[C@@H]2[C@H]1O
inactive: Potency [1] | Potency [6] | Potency [3] | Potency [4] | Potency [5]

COc1ccc(NS(=O)(=O)c2ccc(N)cc2)nn1
inactive: Potency [1] | Potency [5]

O=C(NCN1CCOCC1)c1cnccn1
inactive: Potency [2] | Potency [6] | Potency [3]

CCS(=O)(=O)CCn1c([N+](=O)[O-])cnc1C
inactive: Potency [1] | Potency [5]

CCCCCCCC(=O)OCC(COC(=O)CCCCCCC)OC(=O)CCCCCCC
inactive: Potency [2] | Potency [6] | Potency [3] | Potency [4]

CC(=O)N(CC(O)CN(C(C)=O)c1c(I)c(C(=O)NCC(O)CO)c(I)c(C(=O)NCC(O)CO)c1I)c1c(I)c(C(=O)NCC(O)CO)c(I)c(C(=O)NCC(O)CO)c1I (configuration not stated)
inactive: Potency [2] | outcome [7] | Potency [6] | Potency [3] | Potency [4] | Potency [5]

Cc1cc(NC(=O)C2=C(O)c3ccccc3S(=O)(=O)N2C)no1
inactive: Potency [2] | Potency [6] | Potency [3] | Potency [4]

CCN[C@H]1CN(CCCOC)S(=O)(=O)c2sc(S(N)(=O)=O)cc21
inactive: Potency [1] | Potency [6] | Potency [3] | Potency [4] | outcome [8] | Potency [5]

CC(O)CCCCn1c(=O)c2c(ncn2C)n(C)c1=O (configuration not stated)
inactive: Potency [1] | Potency [6] | Potency [3] | Potency [4]

COc1ccc(O)cc1
inactive: Potency [2] | Potency [6]

O=C(O)Cc1cn(-c2ccccc2)nc1-c1ccc(Cl)cc1
active: Potency [6] 4.36 µM
inactive: Potency [2]

COc1ccc2cc(CCC(C)=O)ccc2c1
inactive: Potency [1] | Potency [6] | Potency [3] | Potency [4] | outcome [9] | outcome [10] | outcome [11] | outcome [13] | outcome [8] | Potency [5]
8.79 µM (active) and inactive: Potency [12]
